Results: the supplement of paper PMC6897291
Where a name gives a salt, the structure may show the parent alone.

test system: U-2932; assay: growth inhibition by drug alone (1 - RLU/untreated control) (fraction); higher = stronger inhibition; conditions: 1000 nM; time (day): 3; 177Lu-lilotomab satetraxetan 0 ug/ml
Method in brief: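 Growth inhibition was calculated from RealTime-Glo RLU against untreated no-drug wells. Values equal 1 − RLU/mean of 48 untreated no-drug wells per plate, read daily from day 3 after 1 h at 37°C. RIVA and U-2932 cells, with or without 18 h pretreatment by a radiolabelled anti-CD37 antibody conjugate (~600 MBq/mg; 0.5 µg/ml RIVA, 1 µg/ml U-2932), were washed and plated at 3,000 cells/well on compound-printed plates at 10/100 nM (RIVA) or 10/1,000 nM (U-2932).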

Structure (SMILES)	growth inhibition by drug alone
Nc1nc2[nH]cc(CCc3ccc(C(=O)N[C@@H](CCC(=O)O)C(=O)O)cc3)c2c(=O)[nH]1 [Pemetrexed]	0.905
COc1cc2nccc(Oc3ccc(NC(=O)Nc4cc(C)on4)c(Cl)c3)c2cc1OC [Tivozanib (AV-951)]	0.0629
CCC(=O)N1CCN(c2ccc(-n3c(=O)ccc4cnc5ccc(-c6cnc7ccccc7c6)cc5c43)cc2C(F)(F)F)CC1 [Torin 1]	0.9
COc1cccc2c1C(=O)c1c(O)c3c(c(O)c1C2=O)C[C@@](O)(C(=O)CO)C[C@@H]3O[C@H]1C[C@H](N)[C@@H](O)[C@H](C)O1 [Epirubicin Hydrochloride]	0.943
Clc1ccc(Nc2nnc(Cc3ccncc3)c3ccccc23)cc1 [Vatalanib dihydrochloride (PTK787)]	0.00749
COc1cc2nccc(Oc3ccc(NC(=O)C4(C(=O)Nc5ccc(F)cc5)CC4)cc3)c2cc1OC [XL-184 free base (Cabozantinib)]	0.0853
C[C@@H](O[C@H]1OCCN(Cc2n[nH]c(=O)[nH]2)[C@H]1c1ccc(F)cc1)c1cc(C(F)(F)F)cc(C(F)(F)F)c1 [Aprepitant (MK-0869)]	-0.0765
COc1cc2c(cc1O)CC[C@@H]1[C@@H]2CC[C@]2(C)[C@@H](O)CC[C@@H]12 [2-Methoxyestradiol]	0.719
CNCc1ccc(-c2[nH]c3cc(F)cc4c3c2CCNC4=O)cc1	0.0442
CC[C@@]1(O)C(=O)OCc2c1cc1n(c2=O)Cc2cc3c(CN(C)C)c(O)ccc3nc2-1 [Topotecan HCl]	0.952
